Activity calls are given as the source filed them. How the source made its calls: active means hit-call score of the fitted dose curve at least 0.9, where 1 is the maximum; inactive means score below 0.9.

The nature of assay [1]: ATG_CRE_CIS: Attagene CIS-FACTORIAL HepG2 Assay for human cAMP Responsive Element (CRE) binding protein 3 (AID 2282926). The settings on record: HepG2 CRE cis-reporter, Attagene multiplexed mRNA; actives raise or lower the signal. The essentials: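 Multiplexed transcription-unit reporters transfected into HepG2; 24 h dosing; RT-PCR/capillary electrophoresis fluorescence read-out; bidirectional fit vs DMSO.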

Assay [2] has as its target CCAAT/enhancer-binding protein beta (Homo sapiens) (UniProt P17676). Kind of assay: ATG_C_EBP_CIS: Attagene CIS-FACTORIAL HepG2 Assay for human CCAAT/Enhancer Binding Protein (C/EBP) beta (AID 2282927). The settings on record: HepG2 Attagene cis-factorial transcription factor reporter; actives raise or lower the signal. The procedure, abridged:
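Endogenous C/EBPb-driven reporter transcripts measured in transfected human HepG2 cells at 24 h via RT-PCR and capillary electrophoresis of labelled fragments. Activity fitted in both directions relative to DMSO baseline.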

A short description of assay [3]: ATG_CMV_CIS: Attagene CIS-FACTORIAL HepG2 Assay for human CMV (Internal Marker) (AID 2282928).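 Further: endpoint acts as a background internal control marker rather than a target.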 The settings on record: HepG2 CMV promoter reporter, transcription factor profiling; actives raise or lower the signal. The procedure, abridged:
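Cell system: HepG2, transiently transfected multiple reporter units under cis promoters. Exposure: 24 h. Detection: RT-PCR, FAM labeling, HpaI digestion, capillary electrophoresis. Analysis: bidirectional, DMSO baseline.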

Assay [4] in a line: ATG_DR4_LXR_CIS: Attagene CIS-FACTORIAL HepG2 Assay for human Liver X Receptor (LXR), DR4 submotif (AID 2282929). Conditions: HepG2 Attagene DR4 cis-reporter, mRNA transcription; actives raise or lower the signal. The procedure, abridged: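 Measures endogenous transcription factor activity via a DR4-driven reporter transcript in human HepG2 cells. Compounds incubated 24 h; mRNA quantified by RT-PCR and capillary electrophoresis, analysed as gain or loss of signal versus DMSO.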

Assay [5] in a line: ATG_AP_1_CIS: Attagene CIS-FACTORIAL HepG2 Assay for human Activator Protein 1 (AP-1) (AID 2282931). The settings on record: HepG2 Attagene cis-factorial AP-1 reporter mRNA; actives raise or lower the signal. The procedure, abridged: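 Bidirectional concentration-response fitting against DMSO controls. Underlying signal: reporter mRNA from cis-promoter constructs in transiently transfected HepG2, measured after 24 h by RT-PCR and capillary electrophoresis.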

The nature of assay [6]: ATG_BRE_CIS: Attagene CIS-FACTORIAL HepG2 Assay for human Bone Morphogenetic Protein (BMP) Response Element (BRE) (AID 2282933). The settings on record: HepG2 BMP response element reporter, Attagene transcription factor profiling; actives raise or lower the signal. The essentials:
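Read-out: reporter mRNA induction quantified by RT-PCR and capillary electrophoresis after 24 h chemical exposure of transfected HepG2 cells. Endogenous factor activity on the BMP response element; gain or loss fitted against DMSO baseline.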

Assay [7] can be described thus: ATG_E_Box_CIS: Attagene CIS-FACTORIAL HepG2 Assay for human Enhancer Box (E-box) (AID 2282936). The settings on record: HepG2 E-box cis-reporter transcription, actives raise or lower the signal. The essentials:
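Cells: HepG2 (human liver), transient MRTU transfection. Exposure 24 h. RNA → oligo(dT) RT → PCR → 6-FAM label → HpaI → CE. Activity fitted both directions relative to DMSO.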

Assay [8] in a line: ATG_M_19_CIS: Attagene CIS-FACTORIAL HepG2 Assay for M19 Transcription Factor (Internal Marker) (AID 2282939). The settings on record: HepG2 Attagene CIS-FACTORIAL M19 internal marker reporter; actives raise or lower the signal. The essentials: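 Readout: fluorescent reporter-transcript fragments by capillary electrophoresis after RT-PCR. Human HepG2 liver cells carried transfected MRTU constructs reporting endogenous transcription-factor activity; exposure 24 h. Gain or loss of signal fitted relative to DMSO.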

Assay [9] in a line: ATG_GATA_CIS: Attagene CIS-FACTORIAL HepG2 Assay for human GATA Binding Protein (AID 2282944). The settings on record: HepG2 GATA cis-element reporter, Attagene multiplex mRNA; actives raise or lower the signal. The essentials: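 Read-out: fluorescent reporter mRNA fragments resolved by capillary electrophoresis after RT-PCR. Human liver HepG2 cells carried transiently transfected cis-regulated reporter constructs; chemicals incubated 24 h; gain or loss of signal fitted relative to DMSO.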

A short description of assay [10]: ATG_ISRE_CIS: Attagene CIS-FACTORIAL HepG2 Assay for human Interferon Regulatory Factor 1 (IRF1) binding to an Interferon-Stimulated Response Element (ISRE) (AID 2282948). Conditions: HepG2 ISRE cis-reporter (Attagene), mRNA transcription readout; actives raise or lower the signal. The procedure, abridged:
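Quantitation relies on labelled RT-PCR fragments separated by capillary electrophoresis. Human HepG2 cells bearing cis-promoter reporter constructs were treated 24 h; DMSO served as baseline for bidirectional fitting.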

Assay [11] can be described thus: ATG_M_32_CIS: Attagene CIS-FACTORIAL HepG2 Assay for M32 Transcription Factor (Internal Marker) (AID 2282949).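 Further: background control marker of the multiplexed CIS panel rather than a real target.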 Conditions: HepG2 Attagene cis-factorial M32 reporter, mRNA; actives raise or lower the signal. The essentials: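 Fluorescent capillary electrophoresis peaks of HpaI-digested, FAM-labelled RT-PCR reporter products give the signal. Source: transiently transfected human liver HepG2 cells, 24 h after chemical dosing; bidirectional fitting against DMSO.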

Assay [12] is described as follows: ATG_M_06_CIS: Attagene CIS-FACTORIAL HepG2 Assay for M06 Transcription Factor (Internal Marker) (AID 2282950). Conditions: HepG2 Attagene CIS-FACTORIAL M06 internal marker reporter; actives raise or lower the signal. The procedure, abridged: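 Terse: HepG2, transient MRTU transfection (FuGene 6), 24 h dosing; total RNA, oligo(dT) RT, PCR, FAM label, HpaI cut, capillary electrophoresis; bidirectional fit vs DMSO baseline; background-control endpoint.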

Assay [13] can be described thus: ATG_MRE_CIS: Attagene CIS-FACTORIAL HepG2 Assay for human Metal Responsive Element (MRE) (AID 2282954). The settings on record: HepG2 MRE cis-reporter transcription, Attagene multiplex; actives raise or lower the signal. The procedure, abridged:
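Transient MRTU transfection of HepG2 (FuGene 6); 24 h dosing; total RNA → oligo(dT) RT, PCR, 6-FAM primer extension, HpaI cut, CE. Bidirectional fit vs DMSO.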

Assay [14] addresses Paired box protein Pax-6 (Homo sapiens) (UniProt P26367). Kind of assay: ATG_Pax6_CIS: Attagene CIS-FACTORIAL HepG2 Assay for human Paired Box 6 (PAX6) (AID 2282956). The settings on record: HepG2 CIS-FACTORIAL PAX6 reporter transcription, RNA readout; actives raise or lower the signal. The procedure, abridged: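 After twenty-four hours of chemical exposure, transfected HepG2 cells are harvested for RNA. Cis-promoter reporter transcripts are amplified, fluorescently labelled and sized by capillary electrophoresis, with gain and loss of signal scored against DMSO.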

Assay [15] can be described thus: ATG_PXRE_CIS: Attagene CIS-FACTORIAL HepG2 Assay for human Pregnane X Receptor Element (PXRE) (AID 2282957). The settings on record: HepG2 Attagene CIS-FACTORIAL PXRE reporter, mRNA; actives raise or lower the signal. The procedure, abridged:
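Cells: HepG2, transiently transfected reporter units under cis promoter control. Exposure: 24 h. Detection: reporter mRNA via RT-PCR/CE fluorescence; bidirectional fitting, DMSO-referenced.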

A short description of assay [16]: ATG_Sox_CIS: Attagene CIS-FACTORIAL HepG2 Assay for human SRY-box transcription factor (SOX) (AID 2282960). The settings on record: HepG2 Attagene cis-factorial SOX reporter, mRNA; actives raise or lower the signal. The procedure, abridged: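 After 24 h of chemical treatment, transfected HepG2 reporter cells are lysed for total RNA. Transcript levels come from RT-PCR with labelled primer extension and capillary electrophoresis, analysed bidirectionally versus DMSO.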

Assay [17] has as its target Transcription factor Sp1 (Homo sapiens) (UniProt P08047). Kind of assay: ATG_Sp1_CIS: Attagene CIS-FACTORIAL HepG2 Assay for human Specificity Protein 1 (Sp1) (AID 2282961). The settings on record: HepG2 Sp1 cis-reporter transcription, actives raise or lower the signal. The essentials: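 Sp1-driven reporter mRNA, read as capillary electrophoresis fluorescence after RT-PCR, in transiently transfected HepG2 cells dosed for 24 h; signal change in either direction relative to DMSO.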

Assay [18] in a line: ATG_TA_CIS: Attagene CIS-FACTORIAL HepG2 Assay for human TA Basal Promoter (AID 2282964). The settings on record: HepG2 Attagene CIS-factorial TA basal promoter reporter; actives raise or lower the signal. The procedure, abridged: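 Transfected HepG2, 24 h compound exposure; RNA → RT-PCR → FAM primer extension → HpaI cut → CE fluorescence. Gain/loss-of-signal fitted against DMSO negative control. Background-control readout.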

A short description of assay [19]: ATG_TCF_b_cat_CIS: Attagene CIS-FACTORIAL HepG2 Assay for human T-Cell-Factor with beta-catenin (TCF/b-cat) (AID 2282965). Conditions: HepG2 TCF/beta-catenin cis-reporter transcription, actives raise or lower the signal. The essentials: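 Endogenous TCF/LEF activity read as reporter transcript level via RT-PCR and capillary electrophoresis fluorescence in transfected HepG2, 24 h exposure; gain or loss of signal fitted against DMSO controls.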

The nature of assay [20]: ATG_TAL_CIS: Attagene CIS-FACTORIAL HepG2 Assay for human TAL Basal Promoter (AID 2282966).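 Further: background control endpoint measuring basal TAL promoter reporter mRNA not a specific factor.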 The settings on record: HepG2 Attagene cis-factorial TAL promoter reporter; actives raise or lower the signal. The essentials:
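RT-PCR plus capillary electrophoresis quantifies reporter mRNA induction in transiently transfected HepG2 cells after 24 h chemical treatment. DMSO serves as negative control and baseline for bidirectional fitting.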

Paired box protein Pax-6 (Homo sapiens), sequence (P26367 whole entry, looked up): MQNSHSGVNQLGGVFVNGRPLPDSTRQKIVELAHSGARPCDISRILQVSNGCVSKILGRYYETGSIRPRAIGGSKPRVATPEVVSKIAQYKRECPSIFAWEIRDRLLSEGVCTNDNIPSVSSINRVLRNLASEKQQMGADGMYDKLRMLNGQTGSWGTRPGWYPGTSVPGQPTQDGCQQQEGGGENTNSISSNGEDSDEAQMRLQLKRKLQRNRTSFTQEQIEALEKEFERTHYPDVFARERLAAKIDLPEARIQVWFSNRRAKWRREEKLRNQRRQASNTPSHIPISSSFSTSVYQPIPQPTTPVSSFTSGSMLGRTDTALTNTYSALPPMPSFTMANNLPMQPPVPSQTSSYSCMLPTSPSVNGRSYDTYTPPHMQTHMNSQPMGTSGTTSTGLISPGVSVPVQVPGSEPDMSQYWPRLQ
CCAAT/enhancer-binding protein beta (Homo sapiens), sequence (P17676 whole entry, looked up, the tested form may be a part): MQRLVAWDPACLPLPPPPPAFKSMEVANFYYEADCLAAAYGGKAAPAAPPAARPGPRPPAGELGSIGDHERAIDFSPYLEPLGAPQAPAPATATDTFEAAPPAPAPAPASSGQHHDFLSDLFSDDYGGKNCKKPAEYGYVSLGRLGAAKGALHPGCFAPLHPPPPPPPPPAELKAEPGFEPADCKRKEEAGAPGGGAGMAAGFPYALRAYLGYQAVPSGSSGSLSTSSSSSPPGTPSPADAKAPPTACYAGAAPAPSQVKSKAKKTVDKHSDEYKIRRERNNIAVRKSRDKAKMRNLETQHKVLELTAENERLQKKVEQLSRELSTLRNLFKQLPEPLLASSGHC
Transcription factor Sp1 (Homo sapiens), sequence (P08047 whole entry, looked up): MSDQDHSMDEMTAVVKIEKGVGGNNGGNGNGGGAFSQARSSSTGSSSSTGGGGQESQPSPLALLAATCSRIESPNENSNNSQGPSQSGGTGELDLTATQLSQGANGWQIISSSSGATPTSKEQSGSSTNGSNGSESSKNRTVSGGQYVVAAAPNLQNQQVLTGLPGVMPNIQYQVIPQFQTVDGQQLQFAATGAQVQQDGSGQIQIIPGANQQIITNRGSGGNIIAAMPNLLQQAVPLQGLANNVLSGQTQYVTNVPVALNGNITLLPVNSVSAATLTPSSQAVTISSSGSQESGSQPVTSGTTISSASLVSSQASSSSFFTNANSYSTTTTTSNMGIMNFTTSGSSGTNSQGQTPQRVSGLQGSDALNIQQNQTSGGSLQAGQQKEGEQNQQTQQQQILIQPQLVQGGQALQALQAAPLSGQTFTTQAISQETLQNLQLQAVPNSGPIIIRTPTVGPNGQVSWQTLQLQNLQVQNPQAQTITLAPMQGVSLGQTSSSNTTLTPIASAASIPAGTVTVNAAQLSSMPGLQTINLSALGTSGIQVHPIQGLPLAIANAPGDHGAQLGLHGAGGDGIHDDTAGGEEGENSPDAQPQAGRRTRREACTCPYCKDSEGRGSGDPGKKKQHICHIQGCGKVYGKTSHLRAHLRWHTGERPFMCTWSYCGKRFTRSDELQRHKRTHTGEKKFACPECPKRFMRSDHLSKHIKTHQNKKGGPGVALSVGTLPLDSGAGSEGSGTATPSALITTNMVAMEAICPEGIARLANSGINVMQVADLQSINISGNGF

One may read the AC50 as the concentration giving half of the maximal activity seen. For the compound `CC1=NN(c2cc(Cl)c(S(=O)(=O)O)cc2Cl)C(=O)C1N=Nc1ccc(S(=O)(=O)O)cc1` (stereo not given), the result in assay [1], in assay [2], in assay [3], in assay [4], in assay [5] and in [6] was inactive. The outcome in [7], in assay [8], in [9], in [10], in [11] and in [12] was inactive. The result in assay [13], in assay [14], in assay [16], in assay [17], in assay [18] and in assay [19] was inactive. In assay [20], the call was inactive. Moreover, the AC50 in [15] was 100 µM (active).

Turning to `CC(C)(C)NC(=O)[C@@H]1CN(Cc2cccnc2)CCN1C[C@@H](O)C[C@@H](Cc1ccccc1)C(=O)N[C@H]1c2ccccc2C[C@H]1O`, the compound was classed as inactive in assay [1], in [2], in assay [3], in assay [4], in assay [5] and in [6]. For the same compound, the outcome in assay [7], in [8], in assay [9], in assay [10], in assay [11] and in [12] was inactive. Besides, the compound was called inactive in assay [13], in assay [14], in assay [16], in assay [17], in assay [18] and in assay [19]. In addition, the result in [20] was inactive. The AC50 in [15] is 19.6 µM (active).

With `CCCN[C@H]1CCc2nc(N)sc2C1`, the result in assay [1], in [2], in assay [3], in assay [4], in assay [5] and in assay [6] was inactive. For the same compound, the outcome in assay [7], in assay [8], in assay [9], in assay [10], in assay [11] and in [12] was inactive. The compound was classed as inactive in [13], in assay [14], in [15], in assay [16], in [17] and in assay [18]. The outcome in assay [19] and in [20] was inactive.

Consider `C=C1CC[C@H]2C[C@@H]1C2(C)C`, for which the results for the AC50 in assay [1], in [6] and in assay [15] were 26 µM (active), 26.1 µM (active) and 11.5 µM (active), respectively. Further, the outcome in [2], in [3], in assay [4], in assay [5], in assay [7] and in [8] was inactive. In addition, the compound was called inactive in [9], in assay [10], in assay [11], in assay [12], in [13] and in assay [14]. Further, the outcome in assay [16], in assay [17], in assay [18], in assay [19] and in assay [20] was inactive.

Consider `CC1(C)S[C@@H]2[C@H](NC(=O)[C@H](N)c3ccccc3)C(=O)N2[C@H]1C(=O)O`, for which the compound was called inactive in assay [1], in assay [2], in [3], in assay [4], in assay [5] and in assay [6]. In addition, the outcome in assay [7], in assay [8], in assay [9], in [10], in assay [11] and in assay [12] was inactive. The call in assay [13], in assay [14], in assay [15], in [16], in assay [17] and in [18] was inactive. The outcome in assay [19] and in assay [20] was inactive.

Turning to `CN(C)CCCN1c2ccccc2CCc2ccc(Cl)cc21`, the call in [1], in assay [2], in [3], in assay [4], in assay [5] and in assay [6] was inactive. The outcome in assay [7], in [8], in [9], in assay [10], in assay [11] and in assay [12] was inactive. In addition, the call in assay [13], in assay [17], in assay [18] and in assay [20] was inactive. Besides, the AC50 in [14] is 11.1 µM (active); in assay [15], 5.14 µM (active); in assay [16] it was 11.1 µM (active); in assay [19], 7.29 µM (active).

As to `Nc1ccc(S(=O)(=O)Nc2cnc3ccccc3n2)cc1`, the outcome in assay [1], in assay [2], in assay [3], in assay [4], in assay [5] and in assay [6] was inactive. The outcome in assay [7], in assay [8], in assay [9], in assay [10], in assay [11] and in assay [12] was inactive. Further, the result in assay [13], in assay [14], in assay [15], in assay [16], in assay [17] and in [18] was inactive. The compound was called inactive in assay [19] and in [20].

Source of the values: PubChem BioAssay (EPA / NIEHS).
